Several values for one entry are separate records, joined by “and”; a condition that tells them apart may be missing. Equal entries are not always repeated. Records with an inconclusive call do not appear. More than one record can exist for a structure, and the calls need not agree. Activity calls are given as the source filed them. How the source made its calls: active means hit-call score of the fitted dose curve at least 0.9, where 1 is the maximum; inconclusive means response in the unintended direction; inactive means score below 0.9.
How the values were obtained:
[1] = ATG_XTT_Cytotoxicity: Cytotoxicity Assessment in the Attagene TRANS-FACTORIAL HepG2 Assay (AID 2283584);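 on AC50: XTT signal for cell number as viability in transfected HepG2 cells; cells exposed to compound for 24 h before reading; active means loss of viability signal versus DMSO baseline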
Method in brief: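 24 h chemical exposure of reporter-transfected HepG2; XTT signal loss vs DMSO indicates cytotoxicity.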

[2] = TOX21_p53_BLA_p2_viability: Viability Assessment in the Tox21 HCT-116 p53 Agonism Beta-lactamase Assay, Phase 2 (AID 2283591);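 further: compound exposure lasted 16 h at 37 °C; actives lower the ATP signal meaning cytotoxicity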
Method in brief: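 HCT-116 p53-bla cells (4000/well) rested 5 h at 37C, then received compounds in DMSO (217-fold dilution) for 16 h at 37C, 5% CO2. After the CCF4 read, CellTiter-Glo was added; ATP luminescence was read after 30 min at room temperature.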

[3] = target: Cellular tumor antigen p53 (Homo sapiens) (UniProt P04637); assay: TOX21_p53_BLA_p2_ratio: Tox21 HCT-116 p53 Agonism Beta-lactamase Assay, Ratio, Phase 2 (AID 2283592)
Method in brief: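 Human colon HCT116 cells with an inducible p53 beta-lactamase reporter are exposed to test chemicals for 16 h at 37C. Reporter induction is read as the 460/530 nm emission ratio after CCF4-AM loading, normalized to DMSO.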

[4] = TOX21_p53_BLA_p3_viability: Viability Assessment in the Tox21 HCT-116 p53 Agonism Beta-lactamase Assay, Phase 3 (AID 2283593);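 further: cells exposed to compound for 16 h before reading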
Method in brief: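 HCT-116 cells (4000/well) rested 5 h at 37C, then got DMSO compounds by pin tool (217-fold dilution) for 16 h at 37C, 5% CO2. After the bla read, CellTiter-Glo was added and luminescence read at 30 min, room temperature.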

[5] = target: Cellular tumor antigen p53 (Homo sapiens) (UniProt P04637); assay: TOX21_p53_BLA_p3_ratio: Tox21 HCT-116 p53 Agonism Beta-lactamase Assay, Ratio, Phase 3 (AID 2283596)
Method in brief: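 HCT116 p53-bla cells (4000/well) given compound in DMSO (217-fold dilution) after 5 h, incubated 16 h at 37C. CCF4-AM substrate 2 h at room temperature; 460/530 nm emission ratio, gain fitted against DMSO.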

[6] = TOX21_p53_BLA_p4_viability: Viability Assessment in the Tox21 HCT-116 p53 Agonism Beta-lactamase Assay, Phase 4 (AID 2283597);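 further: hits lower the luminescence signal meaning cytotoxicity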
Method in brief: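 Luminescent ATP readout (CellTiter-Glo, 30 min, room temperature) in the same wells as the p53 bla ratio. HCT116 cells were treated for 16 h at 37C with DMSO-dissolved compounds.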

[7] = target: Cellular tumor antigen p53 (Homo sapiens) (UniProt P04637); assay: TOX21_p53_BLA_p5_ratio: Tox21 HCT-116 p53 Agonism Beta-lactamase Assay, Ratio, Phase 5 (AID 2283599)
Method in brief: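 HCT-116 cells carrying a p53-inducible beta-lactamase reporter were seeded at 4000 cells/well and dosed after 5 h with compound in DMSO (217-fold dilution). After 16 h at 37C, CCF4-AM substrate was added for 2 h, and the 460/530 nm emission ratio was scored as gain-of-signal versus DMSO.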

[8] = TOX21_p53_BLA_p5_viability: Viability Assessment in the Tox21 HCT-116 p53 Agonism Beta-lactamase Assay, Phase 5 (AID 2283600)
Method in brief: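 Seeded cells (4000/well) settle 5 h before compound addition. Plates then incubate 16 h at 37C, receive FRET substrate for 2 h, and finally CellTiter-Glo, with luminescence measured after a 30 min room-temperature incubation.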

[9] = target: Cellular tumor antigen p53 (Homo sapiens) (UniProt P04637); assay: TOX21_p53_BLA_p4_ratio: Tox21 HCT-116 p53 Agonism Beta-lactamase Assay, Ratio, Phase 4 (AID 2283601)
Method in brief: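 HCT116 cells carrying an inducible beta-lactamase reporter were plated at 4000 cells/well, rested 5 h, then exposed to compounds in DMSO (217-fold dilution) for 16 h at 37C. CCF4-AM substrate was loaded 2 h at room temperature; 460/530 nm emission ratio scored gain-of-signal versus DMSO.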

Measured: AC50

Cellular tumor antigen p53 (Homo sapiens), sequence (P04637 whole entry, looked up): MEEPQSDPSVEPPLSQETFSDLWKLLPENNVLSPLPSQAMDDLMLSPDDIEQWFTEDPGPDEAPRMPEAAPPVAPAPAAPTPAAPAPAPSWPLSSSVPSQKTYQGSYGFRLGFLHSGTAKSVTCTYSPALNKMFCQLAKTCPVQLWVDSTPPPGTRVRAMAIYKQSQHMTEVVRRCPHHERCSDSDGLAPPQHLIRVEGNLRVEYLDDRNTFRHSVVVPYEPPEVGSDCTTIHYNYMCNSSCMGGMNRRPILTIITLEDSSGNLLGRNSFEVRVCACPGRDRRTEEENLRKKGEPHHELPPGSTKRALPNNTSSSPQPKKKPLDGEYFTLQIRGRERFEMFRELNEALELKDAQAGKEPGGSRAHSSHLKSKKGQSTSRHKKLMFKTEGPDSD

Oc1c(I)cc(I)cc1I
inactive: [1]

CCc1ccccc1C
inactive: [1]

CCc1ccccc1N
inactive: [1]

C[C@]12CC[C@H](O)CC1=CC[C@@H]1[C@@H]2CC[C@]2(C)C(=O)CC[C@@H]12
inactive: [1]

COc1ccc(OC)c(C=O)c1
inactive: [1]

CCCCCCCCCl
inactive: all assays above

CC(C)(c1ccc(OCC2CO2)cc1)c1ccc(OCC2CO2)cc1 (configuration not stated)
inactive: [1] | [2] | [3] | [4] | [7] | [8] | [9]
active: [2] 68.3 µM | [4] 64.5 µM | [5] 84.2 µM and 80.6 µM | [6] 70.9 µM and 72.2 µM | [7] 87.1 µM | [9] 79.4 µM

ClC1=C(Cl)[C@]2(Cl)[C@@H]3[C@@H](Cl)[C@@H](Cl)C[C@@H]3[C@@]1(Cl)C2(Cl)Cl
inactive: [1]

ClC(Cl)=C(Cl)C(Cl)=C(Cl)Cl
inactive: [1]

CC(C)C1CCC(Cc2ccc(Cl)cc2)C1(O)Cn1cncn1 (configuration not stated)
active: [1] 33.2 µM | [2] 53.1 µM | [4] 45.7 µM | [5] 85.6 µM | [6] 45.7 µM | [7] 82.8 µM | [8] 71.1 µM | [9] 88.7 µM
inactive: [1]

CCCCCCCCSC(=O)Oc1cc(Cl)nnc1-c1ccccc1
active: [4] 59.1 µM
not listed: [9]
inactive: all other assays above

O=C1C(Cl)=C(Cl)C(=O)c2ccccc21
active: [2] 15 µM | [4] 30.9 µM and 46.2 µM | [5] 54.1 µM and 67.3 µM | [6] 14.5 µM and 14.4 µM | [8] 57.7 µM | [9] 17.1 µM
inactive: [1] | [2] | [3] | [8] | [9]

O=C(c1ccccc1)C(Cl)Cl
inactive: [1]

CC(C)c1cccc(C(C)C)c1O
not listed: [9]
inactive: all other assays above

Nc1cccc(Cl)c1
inactive: all assays above

CCOP(=S)(OCC)SCCS(=O)(=O)CC
inactive: [1]

C[C@@H](Oc1ccc(Cl)cc1Cl)C(=O)O
inactive: [1]

CC(=[OH+])/C=C(/C)[O-].CC(=[OH+])/C=C(/C)[O-].CC(=[OH+])/C=C(/C)[O-].[Fe]
inactive: [1]

CC(=O)C=C(C)C
inactive: [1]

Clc1nc(Cl)nc(Cl)n1
inactive: all assays above

Nc1ccc(-c2ccc(N)c(Cl)c2)cc1Cl
inactive: [1] | [2] | [4] | [5] | [6] | [8] | [9]
active: [3] 14.4 µM and 13.7 µM and 16.7 µM | [5] 15.7 µM and 18.6 µM | [9] 33.6 µM

C=CCc1ccc(OC)cc1
inactive: [1]

O=C(O)Cc1ccccc1
inactive: [1]

Nc1ccc(Cl)cc1C(=O)c1ccccc1
inactive: [1]

CC(=[OH+])/C=C(/C)[O-].CC(=[OH+])/C=C(/C)[O-].CC(=[OH+])/C=C(/C)[O-].[Al]
inactive: [1]

NC(=S)Nc1ccccc1
inactive: [1]

CCN(CC)C(=O)Cl
inactive: [1]

COP(=O)(OC)OC
inactive: all assays above

C(=NC1CCCCC1)=NC1CCCCC1
inactive: [1] | [2] | [3] | [5] | [8] | [9]
active: [4] 17.7 µM and 30.7 µM | [5] 16.2 µM

C[C@H]1O[C@@H](O[C@H]2[C@@H](O)C[C@H](O[C@H]3[C@@H](O)C[C@H](O[C@H]4CC[C@@]5(C)[C@H](CC[C@@H]6[C@@H]5CC[C@]5(C)[C@@H](C7=CC(=O)OC7)CC[C@]65O)C4)O[C@@H]3C)O[C@@H]2C)C[C@H](O)[C@@H]1O
inactive: [1] | [3] | [5] | [7] | [8] | [9]
active: [2] 35.6 nM and 51.1 nM | [4] 30 nM and 51.3 nM | [6] 40.5 nM and 66.7 nM | [8] 0.028 µM

CN(CCCC(=O)c1cccnc1)N=O
inactive: [1]

CCCCCCCCC(=O)NCc1ccc(O)c(OC)c1
inactive: [1]

O=CC=O
inactive: [1]

O=C1CCCN1
inactive: [1]

CC1(C)CCC(Cc2ccc(Cl)cc2)C1(O)Cn1cncn1 (configuration not stated)
inactive: [1]

CCOP(=S)(OCC)Oc1ccc(S(C)=O)cc1 (configuration not stated)
inactive: [1]

C=CC(=O)N(C)C
inactive: [1]

C=CC#N
inactive: all assays above
